From PubChem BioAssay come the findings set out here.

What is called viability is the share of living cells, or the viability signal relative to a control.

The structures appear in SMILES notation. Several values for one entry are separate records, joined by “and”; a condition that tells them apart may be missing. Identical values can stand only once. Activity calls are given as the source filed them.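 The calls were made as follows, unless noted: active = compound raises GLP1 secretion from the human gut endocrine cells, with no numeric limit stated; inactive = the rest.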

A short description of test [1]: Wnt pathway potentiators raising nuclear beta-catenin – imaging, WNT3A-conditioned medium, mouse C2C12, NPC library, primary screen (AID 1117326; in the data active = nuclear beta-catenin stimulation mostly above about 4.2%, no sharp cut-off; inactive = mostly below about 10%). Particulars: stronger effect = higher value.
The nature of test [2]: stimulators of insulin release from INS-1E, primary screen, cell-based, 5 mM glucose, NPC library (AID 1117329;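 active = compound raises insulin release from rat beta cells at 5 mM glucose, no numeric limit stated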). Conditions: rat INS-1E insulin secretion, at 10 µM, stronger effect = higher value.
A short description of test [3]: growth inhibition of GSK3B-pretreated HCT116 cells – cell-based, CellTiter-Glo, 0.2 to 20 µM (AID 1117336;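 active = compounds lowering colon cancer cell viability after pretreatment blocking the GSK3B kinase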). Conditions: HCT116 viability after GSK3B inhibitor, at 20 µM, stronger effect = higher value. For orientation: Cellular ATP, detected with luciferase, serves as a proxy for viable cell number.
Test [4] can be described thus: inhibition of endothelial tube formation, primary screen, imaging, VEGF stimulated, CD31 staining, tube area, NPC library (AID 1117340;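 active = compound that reduces growth-factor-driven endothelial tube area in a mixed cell culture, no cutoff stated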). Particulars: VEGF-stimulated ADSC/ECFC co-culture, at 10 µM, stronger effect = higher value.
Test [5] is described as follows: GLP1 release stimulators, primary, NCI-H716, NPC library (AID 1117341). Particulars: NCI-H716 cells, at 10 µM, stronger effect = higher value.
Test [6] in a line: HCT116 colon cancer cell growth inhibition, primary screen, CellTiter-Glo luminescence, NPC library (AID 1117342;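 active = compounds that lower survival of HCT116 colon cancer cells in the luminescence readout, no numeric limit stated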). Particulars: at 20 µM (top of the series).
Test [7] can be described thus: reduced SW480 viability measured with CellTiter-Glo, NPC library, primary (AID 1117343;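 active = compounds that lower viability of the colon cancer cells in the luminescence readout, with no numeric limit stated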). Conditions: CellTiter-Glo luminescence; at 20 µM (top of the series).
Test [8] in a line: NPC library primary testing for decreased DLD-1 cell viability via CellTiter-Glo (AID 1117346;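 active = compounds that lower survival of DLD-1 colon cancer cells in the luminescence readout, no cutoff given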). Conditions: DLD-1 viability, CellTiter-Glo luminescence; at 20 µM (top of the series).
The target of test [9] is NAD(+) hydrolase SARM1 (Homo sapiens) (UniProt Q6SZW1). The experiment in a line: blocking NAD cleavage by SARM1 SAM-TIR – cell lysate, NAD-Glo luminescence (AID 1508614;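 active = compound whose remaining NAD level is above about 45 nM, limit read from the data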;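 also: higher remaining NAD means stronger inhibition of SARM1 NADase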). Conditions: SAM-TIR HEK293T lysate NADase, at 1 µM, stronger effect = higher value.
Chain of NAD(+) hydrolase SARM1 (Homo sapiens) (Q6SZW1 whole entry, looked up): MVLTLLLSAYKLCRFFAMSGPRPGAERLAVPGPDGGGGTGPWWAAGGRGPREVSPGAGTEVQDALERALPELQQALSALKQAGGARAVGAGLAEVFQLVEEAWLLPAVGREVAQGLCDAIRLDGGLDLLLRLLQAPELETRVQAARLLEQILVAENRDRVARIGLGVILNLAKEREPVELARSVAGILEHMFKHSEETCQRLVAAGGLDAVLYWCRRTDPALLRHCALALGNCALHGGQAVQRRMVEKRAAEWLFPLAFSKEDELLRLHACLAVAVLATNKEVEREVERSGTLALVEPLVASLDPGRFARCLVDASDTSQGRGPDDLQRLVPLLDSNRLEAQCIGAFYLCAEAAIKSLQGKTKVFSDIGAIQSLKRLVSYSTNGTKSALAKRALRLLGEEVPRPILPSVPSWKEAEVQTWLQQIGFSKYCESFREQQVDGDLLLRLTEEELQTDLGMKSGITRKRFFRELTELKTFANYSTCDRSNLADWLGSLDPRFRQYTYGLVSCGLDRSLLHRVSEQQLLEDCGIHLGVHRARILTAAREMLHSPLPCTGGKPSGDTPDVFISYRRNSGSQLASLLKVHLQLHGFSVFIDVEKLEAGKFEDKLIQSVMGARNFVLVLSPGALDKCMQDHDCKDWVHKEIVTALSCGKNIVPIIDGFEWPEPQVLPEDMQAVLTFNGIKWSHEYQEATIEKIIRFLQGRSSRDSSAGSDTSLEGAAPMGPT
The nature of test [10]: compounds altering viability of human ES cells (AID 493140; call rule not given here;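 also: cells exposed to compounds for four days before counting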). Particulars: human embryonic stem cell survival screen; stronger effect = higher value.
A short description of test [11]: P. berghei load reduction in hepatocytes – cell-based, HepG2, luciferase luminescence, HepG2 viability, primary screen (AID 624349; in the data active = parasite load remaining mostly below about 12%, no sharp cut-off; inactive = mostly above about 10%;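 also: 100% = mean of DMSO negative control wells on the same plate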). Particulars: P. berghei liver stage in HepG2, luciferase luminescence, concentration not given here; parasite load remaining: stronger effect = lower value; viability: measured here: HepG2 viability without parasites.
Test [12] can be described thus: viability loss with induced miR-34 in A549 – imaging, A549 dox-inducible miR-34, nuclei and caspase counts, primary screen (AID 1347080;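 active = compounds whose cell count with miR-34 switched on is under 0.7 times the count with it off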). Conditions: A549 miR-34 inducible, Hoechst nuclei count, 48 h.
The nature of test [13]: MELAS cybrid and Rieske KO viability enhancers – cell-based, MELAS cybrids, Rieske KO mouse fibroblasts, CellTiter-Glo, primary screen (AID 1508586;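 active = mean z-score across replicates of 1.96 or higher in either the MELAS or the Rieske mutant cell line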;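 also: z relative to plate mean and SD of compound and empty wells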). Particulars: low glucose.
[14] abbreviates: measured here: relative caspase fold change +Dox/-Dox.
Where [15] appears, read: measured here: total cells with miR-34 induction, stronger effect = lower value.
The mark [16] stands for this setting: measured here: total cells without miR-34 induction.
[17] abbreviates: MELAS cybrid survival, CellTiter-Glo 48 h, stronger effect = higher value.
The mark [18] stands for this setting: Rieske KO mouse fibroblast survival, CellTiter-Glo 72 h.

Turning to `CC(C)(C)CC(C)(C)c1ccc(O)cc1`, the nuclear beta-catenin stimulation in test [1] (at 10 µM) was -1.8% (inactive); in test [1] (stimulation, at 2 µM), -0.9%. In [2], the insulin secretion stimulation was 4% (inactive). Also, the viability decrease in [3] was 84.6% (active). Besides, the tube area decrease in test [4] is 66.9% (active). The GLP1 secretion stimulation in test [5] was 28.5% (active). In addition, the inhibition of viability in test [6] was 74.8% (active). The values for the viability decrease (inhibition) in test [7] and in [8] were 142% (active) and 104% (active), respectively. Further, the remaining NAD in test [9] was 10 nM (inactive).

In the case of `COc1ccc2c(c1OC)CN1CCc3cc4c(cc3C1C2)OCO4` (stereo not drawn), the survival in [10] is 0.583 (inactive). The parasite load remaining in test [11] is 82.7% (inactive). Moreover, in [11], the viability was 89.1%. The nuclear beta-catenin stimulation in test [1] (at 10 µM) was 2.2% (inactive); in test [1] (stimulation, at 2 µM), 2.8%. In addition, the insulin secretion stimulation in [2] is 1.5% (inactive). Also, the viability decrease in test [3] is 34.2% (inactive). Moreover, the tube area decrease in test [4] was 1.4% (inactive). For the same compound, the GLP1 secretion stimulation in test [5] was -1% (inactive). The inhibition of viability in [6] was 49.3% (inactive). For the same compound, the viability decrease (inhibition) in [7] is -5.2% (inactive); in [8] it was 21.3% (inactive). For the same compound, the results for the fold change in test [12] (stronger effect = lower value) and in test [12] (setting [14]) were 0.795 (inactive) and 1.12, respectively. Besides, the cell count in test [12] (setting [15]) came to 8510; in test [12] (setting [16]), 10700.

On to `CC(C)NCC(O)c1ccccc1Cl` (stereo not drawn), for which the nuclear beta-catenin stimulation in test [1] (at 10 µM) is -0.5% (inactive); in [1] (stimulation, at 2 µM) it was 0.8%. Besides, the insulin secretion stimulation in [2] was 11.3% (inactive). Moreover, the viability decrease in test [3] is -4.5% (inactive). Also, the tube area decrease in test [4] is 8.9% (inactive). Besides, in test [5], the GLP1 secretion stimulation was 3.1% (inactive). In test [6], the inhibition of viability was 0.8% (inactive). Moreover, the viability decrease (inhibition) in test [7] was 23.3% (inactive); in test [8], 9% (inactive). Further, the fold change is 0.961 (inactive) in [12] (stronger effect = lower value, cell number ratio, induced over uninduced) and 0.533 in [12] (setting [14]). For the same compound, the values for the cell count in test [12] (setting [15]) and in [12] (setting [16]) were 8950 and 9320, respectively. Also, the results for the z-score in [13] (setting [17]) and in test [13] (setting [18]) were -0.27 (inactive) and -0.204, respectively.

With `CCC1(c2cccc(O)c2)CCCCN(C)C1` (stereo not drawn), in [10], the survival is 2.75 (inactive). Besides, the parasite load remaining in test [11] was 114% (inactive). In test [11], this compound showed a viability of 77.7%. Further, the nuclear beta-catenin stimulation is -0.6% (inactive) in test [1] (at 10 µM) and -0.3% in test [1] (stimulation, at 2 µM). The insulin secretion stimulation in [2] is 19.8% (inactive). Moreover, the viability decrease in test [3] is 10.8% (inactive). In addition, in test [4], the tube area decrease is -4.7% (inactive). For the same compound, the GLP1 secretion stimulation in [5] is 1.4% (inactive). The inhibition of viability in test [6] was -13.6% (inactive). Besides, the viability decrease (inhibition) is 57% (active) in test [7] and 13.3% (inactive) in test [8]. For the same compound, the fold change was 0.914 (inactive) and 0.925 (inactive) in test [12] (stronger effect = lower value); 0.54 and 0.493 in [12] (setting [14]). Further, the cell count in test [12] (setting [15]) was 8800 and 7600; in test [12] (setting [16]), 9630 and 8210. Besides, the z-score is -0.204 (inactive) and -0.911 (inactive) in test [13] (setting [17]); -0.179 and 0.197 in test [13] (setting [18]).

Consider `C[C@]12CCC(=O)C=C1CC[C@@H]1[C@@H]2CC[C@]2(C)C(=O)CC[C@@H]12`, for which the nuclear beta-catenin stimulation in test [1] (at 10 µM) was -0.1% (inactive); in test [1] (stimulation, at 2 µM) it was -1.6%. Further, the insulin secretion stimulation in test [2] is 2.4% (inactive). In test [3], the viability decrease is 64.9% (active). Also, in test [4], the tube area decrease was -7% (inactive). Also, the GLP1 secretion stimulation in [5] is -2.7% (inactive). In addition, the inhibition of viability in [6] was 68.5% (active). Further, the values for the viability decrease (inhibition) in [7] and in [8] were 23.5% (inactive) and 45.9% (inactive), respectively.

In the case of `COC(C)(C)CCCC(C)C/C=C/C(C)=C/C(=O)OC(C)C` (stereo not drawn), the nuclear beta-catenin stimulation is 2% (inactive) in [1] (at 10 µM) and 1% in test [1] (stimulation, at 2 µM). Also, in test [2], the insulin secretion stimulation was 1.35% (inactive). In addition, in [3], the viability decrease was 30.9% (inactive). For the same compound, the tube area decrease in test [4] is 2.7% (inactive). In addition, in [5], the GLP1 secretion stimulation is 3.9% (inactive). Moreover, the inhibition of viability in test [6] was 42% (inactive). Further, the viability decrease (inhibition) in test [7] was 9.6% (inactive); in test [8], 17.2% (inactive). In test [9], the remaining NAD is 10 nM (inactive).
